Compound activity (PubChem BioAssay)
Giardia killer = Giardia lamblia killing; Giardia lamblia trophozoite viability; activity change, % at 7.66 µM, hits read low; actives 0.15% (n = 340,000); in the data active = activity change below about -80%; inconclusive = between about -30% and that limit;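 also: parasites exposed to compound for two days anaerobically before the ATP read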
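Giardia trophozoites, 100 cells per well, were exposed to compounds for 48 hrs at 37 deg C under anaerobic conditions; viability was then read as ATP content by bioluminescence after 15-30 min at room temperature.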
IL1B secr inh = inhibitors of inflammasome signaling (IL-1 beta secretion) | THP-1 LPS/ATP IL-1B secretion, AlphaLISA, 16 h; hits give low values | actives 4.7% (n = 360,000) | activity change, % at 57.5 µM; in the data active = activity change below about -50%; inconclusive = mostly about -30% to -49%
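Secreted IL-1B measured by AlphaLISA bead assay after 16 h compound exposure of THP-1 cells; compounds (final up to 57.5 uM) added 1 h before LPS (250 ng/mL) and ATP (1.25 mM) stimulation; lower signal means less secretion.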
TDP1 block = blocks human tyrosyl-DNA phosphodiesterase 1; Q9NUW8; recombinant TDP1, AlphaScreen DNA substrate cleavage; Potency, µM (highest dose often 130 µM), for inactives: top-dose activity change, negative = inhibition, actives largely listed as inhibitors; actives 0.28% (n = 350,000); also: potency is read from the fitted curve at half-maximal effect; nearly all actives have a fitted effect of over 40% in size
Target sequence (Q9NUW8 whole entry, looked up): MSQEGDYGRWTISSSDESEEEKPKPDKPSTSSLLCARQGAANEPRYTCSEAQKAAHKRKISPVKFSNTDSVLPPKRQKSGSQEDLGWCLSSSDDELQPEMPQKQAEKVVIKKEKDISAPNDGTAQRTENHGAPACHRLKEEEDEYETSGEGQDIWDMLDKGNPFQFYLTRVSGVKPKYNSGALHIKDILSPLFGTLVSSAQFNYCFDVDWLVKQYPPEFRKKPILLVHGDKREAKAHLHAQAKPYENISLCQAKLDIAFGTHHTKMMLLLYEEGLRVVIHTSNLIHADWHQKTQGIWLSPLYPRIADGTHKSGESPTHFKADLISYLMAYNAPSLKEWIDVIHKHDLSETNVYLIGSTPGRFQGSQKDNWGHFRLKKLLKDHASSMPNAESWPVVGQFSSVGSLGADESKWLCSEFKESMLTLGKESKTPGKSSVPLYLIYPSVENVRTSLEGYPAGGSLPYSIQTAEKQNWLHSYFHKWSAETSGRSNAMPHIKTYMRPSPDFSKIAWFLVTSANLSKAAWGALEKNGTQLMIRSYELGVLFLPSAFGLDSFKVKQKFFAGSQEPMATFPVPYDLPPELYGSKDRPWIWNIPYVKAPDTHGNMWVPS
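Tdp1 1 nM final; 15 min RT w/ cpd; substrate 15 nM, 5 min; beads 10 ug/ml, 10 min; AlphaScreen read. Neg ctrl: no enzyme.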
ELG1 DNA repair = inhibitors of ELG1-dependent DNA repair in HEK293T cells; actives 2.3% (n = 330,000); AID 504467; HEK293T ELG1-luciferase reporter, luminescence, 16 h; DNA damage induced by 5-fluorouridine; Potency, µM (series often up to 46.1 µM), without a hit: top-dose activity change, negative = inhibition, actives largely listed as inhibitors; also: potency is read from the fitted curve at half-maximal effect; nearly all actives have a fitted effect of over 55% in size
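Step one: seed 2,000 cells per well. Step two: pin-transfer compound or DMSO alongside 5-fluorouridine. Step three: incubate 16 hr, 37 °C, 5% CO2. Step four: add ONE-Glo, wait 30 min, read luminescence.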
TDP1 cell noCPT = qHTS for Inhibitors of human tyrosyl-DNA phosphodiesterase 1 (TDP1): qHTS in cells in absence of CPT. actives 15% (n = 420,000). Potency, µM (top dose mostly 46.2 µM), for inactives: top-dose activity change, negative = growth inhibition, most hits filed as inhibitors. DT40 Tdp1-/- hTDP1 cells, no CPT, ATP luminescence, 48 h; also: potency is read from the fitted curve at half-maximal effect; nearly all actives have a fitted effect of over 55% in size
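A cellular qHTS used chicken DT40 cells lacking endogenous Tdp1 but carrying stably transfected human TDP1. Compounds were applied without camptothecin, and cell growth kinetics were judged by ATP-dependent luminescence after ≥48 hr.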
TDP1 cell CPT = growth inhibition of DT40 Tdp1-/-;hTDP1 cells with camptothecin (screen for TDP1 inhibitors); chicken DT40 Tdp1-/-;hTDP1 cells + 20 nM CPT, ATP luminescence, 48 h; Potency, µM (highest dose often 46.2 µM), for inactives: top-dose activity change, negative = growth inhibition, usual class: inhibitors; actives 12% (n = 420,000); also: potency is read from the fitted curve at half-maximal effect; nearly all actives have a fitted effect of over 55% in size
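Chicken DT40 Tdp1-/- cells complemented with human TDP1, 400 cells/well, exposed to compounds plus 20 nM camptothecin for at least 48 h at 37 C; viability read as ATP content by CellTiter-Glo luminescence.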
The depositor's hits bear a star; ? = inconclusive; · = not tested or not shown; [ ] = another dose, or the depositor's remark. Compounds with a hit are over-represented: about 19% of the library has one in this group of screens. Unless noted, calls follow the shape of the dose curve; as a rule, active = well fitted curve in the direction sought with a large enough effect; inconclusive = small, poorly fitted or top-dose-only effect, or another doubt; inactive = no such curve, though single readings can be large; an effect the other way counts as inactive or inconclusive. % is scaled to controls: 0 for no effect and ±100 for the full control effect.

SMILES | Giardia killer | IL1B secr inh | TDP1 block | ELG1 DNA repair | TDP1 cell noCPT | TDP1 cell CPT
CC(C)C(=O)N1CCC1(C)C(=O)Nc1ccc2cn[nH]c2c1 (stereo not drawn) | · | 2.1 | · | · | -2.5% | -9.3%
CCOc1cccc(/C=N/NC(=O)c2cccnc2)c1O | 9.0 | 124.5 | 3.7% | ? | ? | ?
COC(=O)COc1ccc2oc(=O)cc(-c3cc4cccc(OC)c4o3)c2c1 | -1.4 | 35.6 | 44.7µM* | -4.2% | 1.3% | -23.9%
CSCC[C@H](NC(=O)[C@H](Cc1c[nH]c2ccccc12)NC(=O)CCNC(=O)OC(C)(C)C)C(=O)N[C@@H](CC(=O)O)C(=O)N[C@@H](Cc1ccccc1)C(N)=O | · | · | 11.5% | · | -7.7% | -10.0%
CC1CC(C)(C)NC(=S)N1CCCC(=O)Nc1ccc(Br)cc1 (stereo not drawn) | 6.5 | -78.1* | 2.6% | -7.3% | ? | ?
COc1ccc2c(c1)CCc1c(C(=O)Nc3c(C)nn(Cc4ccc(Cl)cc4)c3C)noc1-2 | · | · | 6.4% | · | 20.6µM* | 20.6µM*
CC(C)c1nc(C#N)c(NN)o1 | -28.3 | 44.3 | -1.4% | ? | -10.1% | -0.5%
Cc1[nH]c2ccc(C(=O)N3CCN(c4cccc(Cl)c4)CC3)cc2c1C | -12.1 | 0.0 | 9.9% | 2.6% | 6.51µM* | 6.51µM*
Cc1nc2ccc(C(=O)NCC3CCC4(CCN(Cc5cccnc5)CC4)O3)cc2nc1C (stereo not drawn) | · | · | · | · | -25.8% | -6.3%[9.04 µM]
Cc1nn(-c2ccccc2)c2c1N(CC(=O)NCc1ccc(N(C)C)cc1)C(=O)CS2 | · | · | 0.6% | · | 18.4µM* | ?
CC(=O)c1c(C(C)=O)c(C)n(NC(=O)c2ccc(Cl)cc2)c1C | 5.6 | 5.1 | 0.0% | 4.2% | 2.4% | ?
COC(=O)N1[C@H](C)C=C[C@]1(Cc1ccccc1)C(=O)NCCCNc1ncc(C(F)(F)F)cc1Cl | 18.8 | -6.1 | 9.9% | · | ? | ?
CCn1cc([N+](=O)[O-])c(C(=O)Nc2nc(-c3ccc(C)cc3)c(C)s2)n1 | -21.5 | -55.0* | 5.9% | ? | -27.2% | 20.7%
Cc1cc(Nc2cccc(Cl)c2)c2ccccc2n1 | -3.7 | ? | · | ? | 23.1µM* | 20.6µM*
O=C(O)C=Cc1ccc(Cn2ccnc2)cc1 | · | · | -4.0%[56.1 µM] | · | -4.5% | 4.7%
COc1cc(OC)cc(-c2nnc(SCC(=O)Nc3cccc(C(=O)O)c3)s2)c1 | -16.4 | 18.5 | 2.6% | 15.6% | 2.4% | -2.6%
CCC(COC)Oc1cc(NCc2ccccc2)c2ncn(C(C)C)c2c1 (stereo not drawn) | ? | -90.3* | 8.8% | 18.3µM* | 18.4µM* | 25.9µM*
O=S1(=O)C=C(SCc2cccc(Cl)c2)Nc2ccccc21 | -3.9 | -50.6* | 3.2% | -5.3% | -27.1% | ?
Cc1ccc2cc(CNCc3cccc4ccccc34)c(N3CCC(O)CC3)nc2c1 | · | · | · | · | -29.2% | -2.3%[9.04 µM]
Cc1ccnc(NC(=O)CCC(=O)N(CC(=O)NCc2ccccc2)c2ccc3c(c2)OCO3)c1 | 13.7 | 5.4 | 5.5% | ? | 23.1µM* | 7.31µM*
COc1cc(/C=C/C(=O)N2C(=O)c3cccc(N)c3C2=O)cc(OC)c1OC | 8.7 | -19.7 | 0.0% | ? | 29.1µM* | 5.8µM*
CC(C)c1ccc(CNc2n[nH]c(-c3ccco3)n2)cc1 | · | · | 2.6% | · | ? | ?
COC(=O)[C@@]12C[C@@H](CC(=O)NCc3cccs3)C(=O)N(Cc3ccco3)C1=CCC(C)(C)C2 | · | ? | · | · | 18.4µM* | ?
Cc1cc(N/N=C/c2ccc(Cl)cc2Cl)nc(NCc2ccccc2)n1 | -5.0 | 0.0 | -8.1% | ? | 7.31µM* | 10.3µM*
CCOc1ccc2ncc(S(=O)(=O)c3ccc(C)cc3)c(N3CCC4(CC3)OCCO4)c2c1 | 1.6 | 0.0 | 8.2% | 18.4µM* | 23.1µM* | ?
SMILES | Giardia killer | IL1B secr inh | TDP1 block | ELG1 DNA repair | TDP1 cell noCPT | TDP1 cell CPT
O=C(/C=C/c1cc2ccccc2o1)c1ccccc1O | -15.3 | -102.0* | 8.3% | ? | ? | -5.8%
C[C@@H]1C[C@H]2[C@@H]3CCC4=CC(=O)C=C[C@]4(C)[C@@]3(F)[C@@H](O)C[C@]2(C)[C@@]1(O)C(=O)COC(=O)c1cccc(S(=O)(=O)O)c1 | · | · | · | · | -14.9% | -2.2%
CC(C)(C)c1ccc(C(=O)N2CCN(Cc3cc(=O)n4nc(-c5ccccc5F)sc4n3)CC2)cc1 | · | · | 5.4% | · | -0.9% | 3.8%
Cc1ccc(C(=O)Nc2cccc(S(=O)(=O)N3CCOCC3)c2)cc1[N+](=O)[O-] | 3.4 | -4.3 | 7.7% | ? | ? | 11.6µM*
CC(C)OC(=O)c1ccc(N2CCN(c3ccccc3F)CC2)nc1 | 3.0 | 19.3 | · | ? | 18.4µM* | ?
CCN(CC)CCOC[C@H]1O[C@@H](O)[C@H](OCCN(CC)CC)[C@@H](O)[C@@H]1O | · | · | · | · | -2.5% | -2.3%
CC(C)C[C@H]1CN([C@@H](CC(C)C)CN2CCCC2CN2C(=S)NC[C@@H]2Cc2ccc(O)cc2)C(=S)N1CCc1ccccc1 (stereo partly drawn) | 0.7 | -5.6 | · | · | ? | ?
CN(CC(=O)Nc1ccc(S(=O)(=O)N2CCCC2)cc1)Cc1ccc(Cl)cc1Cl | 12.3 | 9.6 | 0.0% | ? | ? | 18.4µM*
CCc1nc2ccc(C(=O)Nc3ccc4c(c3)OCC(=O)N4)cn2c1N(C)Cc1nccn1C | · | -24.4 | · | · | ? | ?
O=C(COC(=O)C1(c2ccccc2F)CCCC1)NC1CCS(=O)(=O)C1 (stereo not drawn) | 8.2 | -1.0 | 2.2% | -4.3% | -13.0% | 4.5%
O=C1c2ccccc2C(=O)N1C/C=C/c1ccccc1 | -15.3 | -22.7 | 1.1% | ? | 3.6% | 5.1%
COc1ccc(/C=N/NC(=O)COc2ccc3ccccc3c2)c(C(=O)O)c1OC | -9.9 | -10.9 | 5.3% | 17.7% | ? | 16.4µM*
O=[N+]([O-])c1ccc2c(c1)CNc1ccccc1O2 | -7.7 | -1.4 | 5.8% | 2.0% | -22.0% | -5.9%
Cc1cc(NC(=O)COC(=O)CCNS(=O)(=O)c2ccccc2)n(-c2ccccc2)n1 | 17.7 | 10.4 | · | 15.9% | -5.1% | 0.1%
Cc1cc(C)cc(-n2nnnc2SCC(=O)Nc2cccc(NC(=O)c3ccco3)c2)c1 | 20.1 | -51.8* | 2.0% | ? | ? | ?
